A selection: hits, their analogues and other compounds. The true share with any hit is near 2.2%.
TLR9-MyD88 inh – blocks human TLR9 binding to MyD88; inhibition, % at 4.98 µM; CHO BLA complementation TLR9-MyD88, CCF4 FRET ratio; 340,000 compounds, 0.21% hits; Q9NR96+Q99836;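 active means inhibition above the mean over all tested compounds plus 3 SD, cut at about 21% in these data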
GRK2 aptamer HTS – human GRK2 inhibition via aptamer displacement. P25098. bead flow cytometry, FAM-aptamer displacement from GRK2. inhibition of aptamer binding, % at 10 µM. 330,000 compounds, 0.59% hits;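 active means inhibition of aptamer binding above 40%, roughly 3 SD of noise, on plates passing a quality check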;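 further: median bead fluorescence of bound FAM aptamer so fluorescent compounds give negative values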
ANO1 activ – mouse TMEM16A channel activation, primary screen. Q8BHY3. HEK293 TMEM16A/YFP-H148Q/I152L, iodide quench fluorescence; active compounds read low. B-score at 10 µM. 340,000 compounds, 0.3% hits. AID 623877;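 active means fluorescence-ratio B-score plate-corrected deviation score at least 3 library SD below zero, with starting fluorescence score within 5 deviations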;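 further: channel opened by trigger with iodide after compound preincubation; score built on the fluorescence ratio of max minus min over baseline; more negative score means more quench and so TMEM16A activation or potentiation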
TLR4 MyD88 comp – TLR4-MyD88 interaction inhibition in cells; O00206+Q99836; HeLa CL3-4 TLR4/MyD88 BLA complementation, FRET ratio; inhibition, % at 8.4 µM; 200,000 compounds, 0.18% hits; AID 861; in the data active means inhibition above about 25%
Target sequence (O00206 whole entry, looked up): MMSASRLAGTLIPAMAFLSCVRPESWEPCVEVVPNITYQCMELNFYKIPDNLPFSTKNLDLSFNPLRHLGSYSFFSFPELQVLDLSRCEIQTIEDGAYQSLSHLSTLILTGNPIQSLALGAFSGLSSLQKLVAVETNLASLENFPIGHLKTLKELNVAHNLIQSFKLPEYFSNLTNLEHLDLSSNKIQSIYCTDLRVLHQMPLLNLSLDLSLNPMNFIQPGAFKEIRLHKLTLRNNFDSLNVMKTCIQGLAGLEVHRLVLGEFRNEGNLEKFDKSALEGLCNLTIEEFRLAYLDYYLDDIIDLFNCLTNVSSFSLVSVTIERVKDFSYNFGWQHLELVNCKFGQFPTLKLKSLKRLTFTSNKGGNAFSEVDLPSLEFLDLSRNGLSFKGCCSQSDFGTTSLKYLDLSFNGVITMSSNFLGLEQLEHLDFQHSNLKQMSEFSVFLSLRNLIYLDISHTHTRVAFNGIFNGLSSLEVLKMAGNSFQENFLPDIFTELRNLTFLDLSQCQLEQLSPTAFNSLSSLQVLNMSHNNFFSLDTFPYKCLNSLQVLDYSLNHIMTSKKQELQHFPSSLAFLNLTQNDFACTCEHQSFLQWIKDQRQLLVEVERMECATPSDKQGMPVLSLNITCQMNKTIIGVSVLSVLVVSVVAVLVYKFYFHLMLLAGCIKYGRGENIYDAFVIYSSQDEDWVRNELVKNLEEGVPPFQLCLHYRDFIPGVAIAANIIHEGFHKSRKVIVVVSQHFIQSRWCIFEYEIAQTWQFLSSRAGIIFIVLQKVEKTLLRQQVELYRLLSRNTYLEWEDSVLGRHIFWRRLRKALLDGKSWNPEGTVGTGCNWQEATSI
Target sequence (Q99836 whole entry, looked up): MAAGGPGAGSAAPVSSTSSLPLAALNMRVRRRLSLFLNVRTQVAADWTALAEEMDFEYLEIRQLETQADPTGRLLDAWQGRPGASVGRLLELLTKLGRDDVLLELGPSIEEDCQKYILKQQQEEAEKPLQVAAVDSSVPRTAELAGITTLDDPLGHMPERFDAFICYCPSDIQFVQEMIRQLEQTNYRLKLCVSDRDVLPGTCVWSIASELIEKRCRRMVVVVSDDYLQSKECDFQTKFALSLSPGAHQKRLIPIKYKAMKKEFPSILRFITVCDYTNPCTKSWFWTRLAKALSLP
NOD2 RIPK2 PPI – NOD2-RIPK2 protein interaction inhibition. O43353. CHO BLA complementation NOD2-RIPK2, CCF4 ratio. inhibition, % at 4.98 µM. 360,000 compounds, 0.38% hits. AID 624267; in the data active means inhibition above about 21%
TMEM16A inh – inhibitors of mouse TMEM16A calcium-activated chloride channel; HEK293 TMEM16A/YFP iodide influx fluorescence, ionomycin; 310,000 compounds, 1.2% hits; Q8BHY3; normalized B-score (activity score, 25-100; higher = stronger inhibition) at 10 µM;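 active means ratio plate-corrected score three or more library SD toward inhibition, starting fluorescence score within five deviations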;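 further: score derived from kinetic fluorescence span divided by baseline fluorescence per well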
NOD2-RIPK2 conf – NOD2-RIPK2 interaction inhibition confirmed | 1,200 compounds, 70% hits | inhibition, % at 4.98 µM | CHO cells, NOD2-RIPK2 BLA complementation, CCF4 FRET | shares compounds with NOD2 RIPK2 PPI;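 active means mean inhibition across replicates above a set limit taken from the earlier primary screen, cut at about 21% in these data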
NOD2 BLA counter – counter-screen for NOD2-RIPK2 interaction inhibitors: BLA reporter; shares compounds with NOD2 RIPK2 PPI; CHO BLA reporter, CCF4 FRET ratio, counterscreen; inhibition, % at 4.98 µM; 1,200 compounds, 57% hits; AID 624371;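 active means mean inhibition above the low-control mean inhibition plus three low-control SD, cut at about 11% in these data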
Of the large screens only hits and unclear results are named; the others gave an inactive call (follow-up assays come after a bar, where shown).

CCOC(=O)N1CCC(NC(=O)c2ccc3c(c2)N=C(C)c2c(C)ccc(C)c2S3)CC1	NOD2 RIPK2 PPI 24.4 (no result: TLR4 MyD88 comp) | NOD2-RIPK2 conf inactive | NOD2 BLA counter inactive
COCC(C)n1c(C)cc(C(=O)COC(=O)c2n[nH]c3ccccc23)c1C (centres undefined)	none
CCC(C(=O)OC(C)C(=O)Nc1ccc(Cl)cn1)c1ccccc1 (centres undefined)	none (no result: TLR4 MyD88 comp)
Cc1csc(NC(=O)CSc2nc3ccccc3s2)n1	none
C=C1C(=O)C23CCC4C(C)(C(=O)OC)CCCC4(C)C2CCC1(O)C3 (centres undefined)	ANO1 activ -8.6, NOD2 RIPK2 PPI 79 (no result: GRK2 aptamer HTS, TLR4 MyD88 comp, TMEM16A inh) | NOD2-RIPK2 conf 88 | NOD2 BLA counter 21
O=C(Nc1ccc2c(c1)OCCO2)C(c1ccccc1F)n1c(=O)c(-c2cc3ccccc3[nH]2)nc2ccccc21 (centres undefined)	NOD2 RIPK2 PPI 49 (no result: TLR9-MyD88 inh, GRK2 aptamer HTS, ANO1 activ, TLR4 MyD88 comp, TMEM16A inh) | NOD2-RIPK2 conf 45 | NOD2 BLA counter 67
CCN(CC)S(=O)(=O)c1ccc(N/N=C/c2ccc(O)cc2O)nc1	none
CCSc1ccc(-c2cc(NC=O)c3ncc(-c4cccc(C(=O)NCCN(C)C)c4)n3c2)cc1	NOD2 RIPK2 PPI 23 (no result: TLR9-MyD88 inh, GRK2 aptamer HTS, ANO1 activ, TLR4 MyD88 comp, TMEM16A inh) | NOD2-RIPK2 conf 25 | NOD2 BLA counter inactive
CCC(=O)Nc1cccc(C2=NOC3(C2)C[C@@H](C(N)=O)N(C(=O)COc2ccc(Cl)cc2)C3)c1 (some centres undefined)	none (no result: TLR4 MyD88 comp)
COc1ccc(Nc2nc3cc(C)ccc3cc2C#N)cc1	NOD2 RIPK2 PPI 21.2 (no result: TLR4 MyD88 comp) | NOD2-RIPK2 conf inactive | NOD2 BLA counter 16.8
COc1ccc(NS(=O)(=O)c2ccc3ccccc3c2)c2ncccc12	NOD2 RIPK2 PPI 29 (no result: TLR4 MyD88 comp) | NOD2-RIPK2 conf 30 | NOD2 BLA counter 17
CC1(C(=O)NS(=O)(=O)c2cccc(C#N)c2)CCN1C(=O)c1ccco1 (centres undefined)	none (no result: TLR9-MyD88 inh, GRK2 aptamer HTS, ANO1 activ, TLR4 MyD88 comp, TMEM16A inh)
Cc1cccc(C(=O)NC(=S)NNC(=O)Cc2ccccc2)c1	none
Nc1nnnn1/N=C/c1ccccc1Cl	none (no result: GRK2 aptamer HTS, ANO1 activ, TLR4 MyD88 comp, TMEM16A inh)
O=C1C(=C(I)I)c2ccccc2-c2ccccc21	NOD2 RIPK2 PPI 68 (no result: GRK2 aptamer HTS, TLR4 MyD88 comp, TMEM16A inh) | NOD2-RIPK2 conf 84 | NOD2 BLA counter inactive
O=C(NCCc1ccc(Cl)cc1)c1ccc(S(=O)(=O)N2CCCC2)cc1	none (no result: TLR4 MyD88 comp)
O=c1cc2c(=O)oc3cc(O)c(O)oc3c2c(O)c1O	none (no result: GRK2 aptamer HTS, TLR4 MyD88 comp, TMEM16A inh)
O=[N+]([O-])c1ccc(NN=Cc2ccc(O)cc2O)nc1	NOD2 RIPK2 PPI 21.9 (no result: GRK2 aptamer HTS, TLR4 MyD88 comp, TMEM16A inh) | NOD2-RIPK2 conf inactive | NOD2 BLA counter 15.3
O=C(c1cc(COc2c(F)cccc2F)on1)N1CCC(c2ccccc2F)C1 (centres undefined)	none
CCCCN(C)CC(O)Cn1cc(/C=C/C(=O)c2ccc(C)cc2)c2ccccc21 (centres undefined)	NOD2 RIPK2 PPI 32 (no result: TLR4 MyD88 comp) | NOD2-RIPK2 conf 44 | NOD2 BLA counter 41
CCOc1ccc2nc(Nc3nc(CSc4nnnn4-c4ccccc4)cc(=O)[nH]3)nc(C)c2c1	none
COc1ccc(CSc2nc(C)cc(C)c2C#N)cc1	none
COc1ccc(C(C)=O)cc1CSc1nc2ccccc2c(=O)n1-c1ccccc1C	NOD2 RIPK2 PPI 24.0 | NOD2-RIPK2 conf inactive | NOD2 BLA counter inactive
Cc1ccc(NN2C(=O)C=C(c3ccc(Cl)cc3)C2=O)cc1	NOD2 RIPK2 PPI 51 | NOD2-RIPK2 conf 82 | NOD2 BLA counter 11
O=C(Nc1cccc(O)c1)c1cc2nc(-c3ccccc3)cc(-c3ccccc3)n2n1	NOD2 RIPK2 PPI 21.6 | NOD2-RIPK2 conf inactive | NOD2 BLA counter 10.9
Nc1nnnn1/N=C/c1cc(Cl)cc(Cl)c1OCc1ccc(Cl)cc1Cl	none

Screening results as filed in PubChem.
